Calls of active or inactive are those of the source. Rule for the calls: active = hit-call score of the fitted dose curve at least 0.9, where 1 is the maximum; inactive = score below 0.9.
assay: ATG_SREBP_CIS: Attagene CIS-FACTORIAL HepG2 Assay for human Sterol Regulatory Element Binding (SREBP) (AID 2282962); details: HepG2 Attagene cis-factorial SREBP reporter, mRNA; actives raise or lower the signal
Protocol: ATG_CIS is a cell-based, multiplexed-readout assay that uses HepG2, a human liver cell line, with measurements taken at 24 hours after chemical dosing in a 24-well plate.ATG_SREBP_CIS is one of 52 assay component(s) measured or calculated from the ATG_CIS assay. It is designed to make measurements of mRNA induction, a form of inducible reporter, as detected with fluorescence intensity signals by Reverse transcription polymerase chain reaction (RT-PCR) and Capillary electrophoresis technology.Data from the assay component ATG_SREBP_CIS was analyzed into 1 assay endpoint. This assay endpoint, ATG_SREBP_CIS, was analyzed with bidirectional fitting relative to DMSO as the negative control and baseline of activity. Using a type of inducible reporter, measures of mRNA for gain or loss-of-signal activity can be used to understand the reporter gene at the transcription factor-level as they relate to the gene SREBF1. Furthermore, this assay endpoint can be referred to as a primary readout, because this assay has produced multiple assay endpoints where this one serves a reporter gene function. To generalize the intended target to other relatable targets, this assay endpoint is annotated to the dna binding intended target family, where the subfamily is basic helix-loop-helix leucine zipper.
Human liver HepG2 cells are transiently transfected with multiple reporter transcription units (MRTUs) in 6-well plates using FuGene 6 reagent (Roche; 3 ml FuGene/1 mg DNA). The MRTU constructs are regulated by a cis-regulating element (promoter). […] A major difference between the CIS and TRANS system is that in CIS activities of endogenous TFs are measured, whereas the TRANS assay evaluates changes in activities of exogenous, chimeric NR-Gal4 proteins. […] At the end of 24 hour incubation, total RNA was isolated using TriZol reagent (Invitrogen). The isolated RNA is then reverse-transcribed using oligo(dT) primer and Mo-MLV reverse transcriptase (Invitrogen) with DNAse I (Ambion) treatment for 30 min. The one-tenth of the produced cDNA was amplified by PCR using Taq DNA polymerase (Invitrogen) and two reporter sequence-specific primers. The PCR products were fluorescently labeled by primer extension with 6-arboxyfluorescein (6-FAM) 5'-labeled reporter sequence-specific primer (2 min at 95 C, 20 s at 68 C and 10 min at 72 C) and these products were digested with 5U of HpaI (New England Biolabs) for 2h at 37 C. The fragments were purified using Qiaquick PCR columns (Qiagen), analyzed on an ABI 3130xL genetic analyzer (Applied Biosystems) with peak positions identified by using a set of X-rhodamine (ROX)-labeled MapMarker1000 molecular weight standards (BioVentures). The raw capillary electrophoresis data was processed using Attagraph software (Attagene).

| SMILES | outcome | AC50 |
| --- | --- | --- |
| CC(C)CC(=O)CC(C)CC(C)C (stereo not given) | inactive |  |
| CC/C=C\CCCCCO | inactive |  |
| CCCN[C@H]1CCc2nc(N)sc2C1 | inactive |  |
| O=C(OCc1ccccc1)c1ccccc1 | inactive |  |
| CC(C)=CCOC(=O)c1ccccc1 | inactive |  |
| CC(=O)CCc1ccccc1 | inactive |  |
| O=C1CCCCCCCCCCCCCC1 | inactive |  |
| C=CN1CCCCCC1=O | inactive |  |
| COc1ccc2ccccc2c1 | inactive |  |
| CC(=O)Nc1c(I)c(NC(C)=O)c(I)c(C(=O)O)c1I | inactive |  |
| CC(=O)c1nccs1 | inactive |  |
| O=S(=O)(O)c1cccc2ccccc12 | inactive |  |
| CCCCCCCCCCC1CO1 (stereo not given) |  | 100 µM (active) |
| CCCCCCC(O)CCCCCCCCCCC(=O)OC (stereo not given) | inactive |  |
| Nc1ccc(S(=O)(=O)Nc2cnc3ccccc3n2)cc1 | inactive |  |
| Cc1cccnc1 | inactive |  |
| O=C(O)/C=C/C(=O)O | inactive |  |
| CCCCCC[C@@H](O)C/C=C\CCCCCCCC(=O)O | inactive |  |
| COC(OC)C(C)c1ccccc1 (stereo not given) | inactive |  |
| CCC(C)NC(N)=O (stereo not given) | inactive |  |

| SMILES | outcome | AC50 |
| --- | --- | --- |
| c1ccc2c(c1)Oc1ccccc1S2 |  | 146 µM (active) |
| Nc1nnc(-c2ccc([N+](=O)[O-])o2)o1 | inactive |  |
| COC(=O)/C=C\C(=O)OC | inactive |  |
| CN(C)c1ccc(C(c2ccccc2)c2ccc(N(C)C)cc2)cc1 | inactive |  |
| O=[N+]([O-])c1ccc2nc[nH]c2c1 | inactive |  |
| CN(C)CCC(c1ccc(Cl)cc1)c1ccccn1 (stereo not given) | inactive |  |
| Clc1ccc(Sc2cc(Cl)c(Cl)cc2Cl)cc1 | inactive |  |
| NC(N)=Nc1nc(CSCCC(N)=NS(N)(=O)=O)cs1 | inactive |  |
| CC1=NN(c2cc(Cl)c(S(=O)(=O)O)cc2Cl)C(=O)C1N=Nc1ccc(S(=O)(=O)O)cc1 (stereo not given) | inactive |  |
| O=C(C1CCCCC1)N1CC(=O)N2CCc3ccccc3C2C1 (stereo not given) | inactive |  |
| CC1(C)S[C@@H]2[C@H](NC(=O)[C@H](N)c3ccccc3)C(=O)N2[C@H]1C(=O)O | inactive |  |
| CCO[Si](OCC)(OCC)c1ccccc1 | inactive |  |
| CCO[Si](CCCN)(OCC)OCC | inactive |  |
| O=C(O)c1ccccc1C(=O)O | inactive |  |
| CC1=C(CC=O)C(C)(C)CCC1 | inactive |  |
| Clc1ccccn1 | inactive |  |
| COC(=O)c1ccccc1 | inactive |  |
| O=C(C(=O)c1ccccc1)c1ccccc1 | inactive |  |
| COC(=O)CCSCCC(=O)OC | inactive |  |
| CCCC(=O)OC | inactive |  |

— PubChem BioAssay (EPA / NIEHS)
